Reference: PubChem BioAssay AID1159580 (chemical genetic matrix, 2015)
Among all 5,500 compounds or so, about 2,000 (36%) were called active. Roughly 18% stayed inconclusive and do not appear here. Cut-off read from the data, not from the text of the source: active = normalized growth mostly below about 0.91 (no sharp cut-off); inconclusive = no clear call, values can overlap the other calls; inactive = mostly above about 0.92. This is one part of the list.

Assay: chemical genetic growth profiling, strain panel (AID 1159580);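 note: tested at 20 µM; growth read once vehicle control cultures reached saturation at 30 °C; 1 = growth at the plate median or of vehicle wells; lower values mean less growth of the strain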
Details: growth OD

Measured: normalized growth

COc1cccc2c1CCC1=CC(=O)CC[C@@]12C
inactive: S. cerevisiae deletion strains, locus YJR075W, strain HOC1, active compounds read low 0.973 | S. cerevisiae deletion strains, locus YKL009W, strain mrt4, active compounds read low 0.98 | S. cerevisiae deletion strains, locus YKL068W, active compounds read low 1 | S. cerevisiae deletion strains, locus YKL085W, strain MDH1 (second series), active compounds read low 0.982 | S. cerevisiae deletion strains, locus YKL085W, strain MDH1, active compounds read low 0.982 | S. cerevisiae deletion strains, locus YKL160W, strain elf1, active compounds read low 1 | S. cerevisiae deletion strains, locus YKL190W, strain CNB1, active compounds read low 1.01 | S. cerevisiae deletion strains, locus YKR001C, strain vps1, active compounds read low 0.986 | S. cerevisiae deletion strains, locus YKR026C, strain gcn3, active compounds read low 0.994 | S. cerevisiae deletion strains, locus YKR091W, strain srl3, active compounds read low 0.998 | S. cerevisiae deletion strains, locus YLL001W, strain dnm1, active compounds read low 1 | S. cerevisiae deletion strains, locus YLL026W, active compounds read low 0.992 | S. cerevisiae deletion strains, locus YLL041C, strain sdh2, active compounds read low 0.995 | S. cerevisiae deletion strains, locus YLR027C, strain aat2, active compounds read low 1.01 | S. cerevisiae deletion strains, locus YLR039C, strain RIC1, active compounds read low 1.1 | S. cerevisiae deletion strains, locus YLR058C, strain SHM2, active compounds read low 0.993 | S. cerevisiae deletion strains, locus YLR102C, strain apc9, active compounds read low 0.993 | S. cerevisiae deletion strains, locus YLR221C, strain rsa3, active compounds read low 0.988 | S. cerevisiae deletion strains, locus YLR258W, strain gsy2, active compounds read low 0.999 | S. cerevisiae deletion strains, locus YLR262C, strain YPT6 (second series), active compounds read low 1.05 | S. cerevisiae deletion strains, locus YLR262C, strain YPT6, active compounds read low 1.1 | S. cerevisiae deletion strains, locus YLR268W, strain sec22, active compounds read low 0.973 | S. cerevisiae deletion strains, locus YLR320W, strain mms22, active compounds read low 1 | S. cerevisiae deletion strains, locus YLR330W, strain CHS5, active compounds read low 0.998 | S. cerevisiae deletion strains, locus YLR342W, strain FKS1 (second series), active compounds read low 0.941 | S. cerevisiae deletion strains, locus YLR342W, strain FKS1, active compounds read low 0.997 | S. cerevisiae deletion strains, locus YLR357W, strain rsc2, active compounds read low 1.02 | S. cerevisiae deletion strains, locus YLR370C, strain arc18, active compounds read low 0.99 | S. cerevisiae deletion strains, locus YLR371W, strain rom2, active compounds read low 0.988 | S. cerevisiae deletion strains, locus YLR384C, strain iki3, active compounds read low 1.02 | S. cerevisiae deletion strains, locus YLR418C, strain cdc73, active compounds read low 0.9 | S. cerevisiae deletion strains, locus YML016C, strain PPZ1, active compounds read low 0.989 | S. cerevisiae deletion strains, locus YML032C, strain rad52, active compounds read low 0.988 | S. cerevisiae deletion strains, locus YML120C, strain ndi1, active compounds read low 0.988 | S. cerevisiae deletion strains, locus YML124C, strain tub3, active compounds read low 0.988 | S. cerevisiae deletion strains, locus YMR058W, strain fet3, active compounds read low 1 | S. cerevisiae deletion strains, locus YMR078C, strain ctf18, active compounds read low 0.985 | S. cerevisiae deletion strains, locus YMR125W, strain sto1, active compounds read low 1 | S. cerevisiae deletion strains, locus YMR129W, active compounds read low 0.991 | S. cerevisiae deletion strains, locus YMR205C, strain PFK2, active compounds read low 1 | S. cerevisiae deletion strains, locus YMR223W, strain ubp8, active compounds read low 0.964 | S. cerevisiae deletion strains, locus YMR231W, strain pep5, active compounds read low 1 | S. cerevisiae deletion strains, locus YMR263W, strain SAP30, active compounds read low 0.978 | S. cerevisiae deletion strains, locus YMR307W, strain GAS1, active compounds read low 0.957 | S. cerevisiae deletion strains, locus YNL067W, strain RPL9B, active compounds read low 0.984 | S. cerevisiae deletion strains, locus YNL071W, strain lat1, active compounds read low 1 | S. cerevisiae deletion strains, locus YNL128W, strain TEP1, active compounds read low 1.01 | S. cerevisiae deletion strains, locus YNL153C, strain GIM3, active compounds read low 0.989 | S. cerevisiae deletion strains, locus YNL209W, strain ssb2, active compounds read low 1.02 | S. cerevisiae deletion strains, locus YNL233W, strain BNI4, active compounds read low 0.988 | S. cerevisiae deletion strains, locus YNL248C, strain rpa49, active compounds read low 1.01 | S. cerevisiae deletion strains, locus YNL250W, strain rad50, active compounds read low 0.997 | S. cerevisiae deletion strains, locus YNL271C, strain bni1, active compounds read low 0.985 | S. cerevisiae deletion strains, locus YNL298W, strain CLA4, active compounds read low 0.969 | S. cerevisiae deletion strains, locus YNL307C, strain MCK1, active compounds read low 0.933 | S. cerevisiae deletion strains, locus YNL322C, strain KRE1 (second series), active compounds read low 1.01 | S. cerevisiae deletion strains, locus YNL322C, strain KRE1, active compounds read low 1 | S. cerevisiae deletion strains, locus YNR049C, strain mso1, active compounds read low 1.02 | S. cerevisiae deletion strains, locus YNR052C, strain pop2, active compounds read low 0.996 | S. cerevisiae deletion strains, locus YOL006C, strain TOP1, active compounds read low 0.863 | S. cerevisiae deletion strains, locus YOL012C, strain htz1 1.1 | S. cerevisiae deletion strains, locus YOL147C, strain pex11, active compounds read low 0.982 | S. cerevisiae deletion strains, locus YOR001W, strain rrp6, active compounds read low 1.02 | S. cerevisiae deletion strains, locus YOR061W, strain CKA2, active compounds read low 0.996 | S. cerevisiae deletion strains, locus YOR069W, strain VPS5, active compounds read low 1 | S. cerevisiae deletion strains, locus YOR070C, strain gyp1, active compounds read low 1 | S. cerevisiae deletion strains, locus YOR080W, strain dia2, active compounds read low 1 | S. cerevisiae deletion strains, locus YOR083W, strain WHI5, active compounds read low 1.01 | S. cerevisiae deletion strains, locus YOR106W, strain vam3, active compounds read low 1.01 | S. cerevisiae deletion strains, locus YOR136W, strain idh2, active compounds read low 0.992 | S. cerevisiae deletion strains, locus YOR144C, strain elg1, active compounds read low 0.991 | S. cerevisiae deletion strains, locus YOR184W, strain ser1, active compounds read low 0.913 | S. cerevisiae deletion strains, locus YOR265W, strain rbl2, active compounds read low 1 | S. cerevisiae deletion strains, locus YOR270C, strain vph1, active compounds read low 0.915 | S. cerevisiae deletion strains, locus YOR290C, strain snf2, active compounds read low 1.02 | S. cerevisiae deletion strains, locus YOR316C, strain cot1, active compounds read low 0.99 | S. cerevisiae deletion strains, locus YPL051W, strain arl3, active compounds read low 1 | S. cerevisiae deletion strains, locus YPL055C, strain LGE1, active compounds read low 0.946 | S. cerevisiae deletion strains, locus YPL078C, strain atp4, active compounds read low 1 | S. cerevisiae deletion strains, locus YPL106C, strain sse1, active compounds read low 1.02 | S. cerevisiae deletion strains, locus YPL240C, strain hsp82, active compounds read low 0.995 | S. cerevisiae deletion strains, locus YPL241C, strain CIN2, active compounds read low 1 | S. cerevisiae deletion strains, locus YPR119W, strain clb2, active compounds read low 0.989 | S. cerevisiae deletion strains, locus YPR141C, strain kar3, active compounds read low 0.997 | S. cerevisiae deletion strains, locus YPR163C, strain tif3, active compounds read low 0.979 | S. cerevisiae deletion strains, locus YPR167C, strain met16, active compounds read low 0.983 | S. cerevisiae deletion strains, strain wtn01, active compounds read low 0.96 | S. cerevisiae strains, strain wild type, active compounds read low 1.01
